Source: PubChem BioAssay (NCATS)
Values joined by “and” are separate entries in the source; they are usually repeats but may differ in a detail not shown here. Equal values may be shown once. Results filed as inconclusive are left out. More than one record can exist for a structure, and the calls need not agree. Active and inactive are the calls of the source. Unless noted, calls follow the shape of the full dose curve.

Key:
[1] = qHTS for Inhibitors of the Functional Ribonucleoprotein Complex (vRNP) of Lassa (LASV) Arenavirus: LASV Primary Screen - GLuc reporter signal (AID 1347082; calls by dose curve; tested in HEK293 reporter line; also: series mostly up to about 57 µM; % is scaled to controls: 0 for no effect and ±100 for the full control effect; nearly all actives have a fitted effect of over 60% in size)
[2] = qHTS for Inhibitors of the Functional Ribonucleoprotein Complex (vRNP) of Lassa (LASV) Arenavirus: Viability assay - alamar blue signal for LASV Primary Screen (AID 1347083; calls by dose curve; tested in HEK293 reporter line; also: series mostly up to about 57 µM; % is scaled to controls: 0 for no effect and ±100 for the full control effect; nearly all actives have a fitted effect of over 80% in size)
[3] = qHTS for Inhibitors of the Functional Ribonucleoprotein Complex (vRNP) of Lymphocytic Choriomeningitis Arenaviruses (LCMV): Viability assay - alamar blue signal for LCMV Primary Screen (AID 1347085; calls by dose curve; tested in HEK293 reporter line; also: series mostly up to about 57 µM; % is scaled to controls: 0 for no effect and ±100 for the full control effect; nearly all actives have a fitted effect of over 80% in size)
[4] = target: Nucleoprotein (Lymphocytic choriomeningitis virus (strain Armstrong)) (UniProt P09992); assay: qHTS for Inhibitors of the Functional Ribonucleoprotein Complex (vRNP) of Lymphocytic Choriomeningitis Arenaviruses (LCMV): LCMV Primary Screen - GLuc reporter signal (AID 1347086); also: series mostly up to about 57 µM; % is scaled to controls: 0 for no effect and ±100 for the full control effect; nearly all actives have a fitted effect of over 70% in size
Chain of Nucleoprotein (Lymphocytic choriomeningitis virus (strain Armstrong)) (P09992 whole entry, looked up): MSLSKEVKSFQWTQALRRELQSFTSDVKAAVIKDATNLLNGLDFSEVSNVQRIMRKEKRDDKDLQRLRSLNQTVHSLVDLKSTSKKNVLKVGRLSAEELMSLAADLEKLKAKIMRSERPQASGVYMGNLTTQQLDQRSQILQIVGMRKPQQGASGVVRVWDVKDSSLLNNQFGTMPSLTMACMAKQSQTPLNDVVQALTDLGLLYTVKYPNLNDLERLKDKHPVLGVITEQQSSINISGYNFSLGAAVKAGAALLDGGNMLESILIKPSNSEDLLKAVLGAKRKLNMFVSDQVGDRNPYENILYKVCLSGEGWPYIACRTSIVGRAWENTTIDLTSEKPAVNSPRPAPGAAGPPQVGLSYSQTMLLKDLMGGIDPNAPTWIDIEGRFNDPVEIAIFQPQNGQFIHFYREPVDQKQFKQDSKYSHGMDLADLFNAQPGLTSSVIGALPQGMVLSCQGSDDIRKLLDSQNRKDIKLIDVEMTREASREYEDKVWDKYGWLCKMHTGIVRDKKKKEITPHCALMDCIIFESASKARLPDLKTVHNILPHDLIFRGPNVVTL

[5] = target: Nuclear receptor subfamily 1 group I member 3 (Homo sapiens) (UniProt Q14994); assay: Primary qHTS for antagonist of constitutive androstane receptor (CAR) against the NCATS DSHEA and TCM libraries (AID 1794836; active = well fitted curve in the direction sought with a large enough effect; an effect the other way counts as inactive or inconclusive;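 also: HepG2 cells stably expressing hCAR with CYP2B6 luciferase reporter stimulated by CITCO; series mostly up to about 40 µM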)
Chain of Nuclear receptor subfamily 1 group I member 3 (Homo sapiens) (Q14994 whole entry, looked up): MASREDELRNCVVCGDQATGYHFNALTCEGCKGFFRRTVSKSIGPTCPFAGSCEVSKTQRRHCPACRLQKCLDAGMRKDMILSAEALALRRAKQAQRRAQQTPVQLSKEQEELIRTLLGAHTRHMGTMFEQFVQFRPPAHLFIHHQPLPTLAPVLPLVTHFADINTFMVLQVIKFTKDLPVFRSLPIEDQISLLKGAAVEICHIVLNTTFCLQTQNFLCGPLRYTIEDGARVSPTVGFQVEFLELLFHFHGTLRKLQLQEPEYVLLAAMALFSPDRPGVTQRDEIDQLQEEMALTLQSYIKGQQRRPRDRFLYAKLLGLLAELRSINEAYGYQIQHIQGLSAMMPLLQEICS
Method in brief: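 HepG2-CYP2B6-hCAR cells, attached 5 h, given compounds plus CITCO agonist […], incubated 24 h at 37 C. Luciferase luminescence read, multiplexed with CellTiter-Fluor viability (Ex/Em 405/540 nm).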

[6] = target: Alpha-galactosidase (Coffea arabica) (UniProt Q42656); assay: Counterscreen for Glucocerebrosidase Inhibitors: qHTS Assay for Coffee Bean alpha-Galactosidase at pH 4.5 (AID 957; active = well fitted curve in the direction sought with a large enough effect; an effect the other way counts as inactive or inconclusive;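 also: series mostly up to about 77 µM; plate controls were enzyme alone for no effect and no enzyme for full effect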)
Chain of Alpha-galactosidase (Coffea arabica) (Q42656 whole entry, looked up): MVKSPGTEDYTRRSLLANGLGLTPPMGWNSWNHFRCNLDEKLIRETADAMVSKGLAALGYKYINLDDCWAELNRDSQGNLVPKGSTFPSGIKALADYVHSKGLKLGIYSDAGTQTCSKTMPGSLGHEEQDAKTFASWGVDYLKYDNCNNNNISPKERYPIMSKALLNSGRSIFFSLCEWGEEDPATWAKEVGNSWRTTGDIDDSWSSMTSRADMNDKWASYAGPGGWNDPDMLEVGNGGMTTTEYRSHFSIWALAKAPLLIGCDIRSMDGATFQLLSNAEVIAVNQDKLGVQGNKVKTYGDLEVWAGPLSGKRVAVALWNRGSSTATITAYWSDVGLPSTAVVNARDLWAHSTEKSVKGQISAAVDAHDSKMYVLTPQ
Method in brief: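 Enzyme is added first (2 nM final), then compounds titrated from 0.7 nM to 77 uM, then 80 uM 4-methylumbelliferyl alpha-D-galactopyranoside; after 20 min at room temperature a pH 10 NaOH/glycine stop precedes fluorescence reading at 365/440 nm.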

[7] = target: Alpha-galactosidase (Coffea arabica) (UniProt Q42656); assay: Counterscreen for Glucocerebrosidase Inhibitors: qHTS Assay for Coffee Bean alpha-Galactosidase at pH 5.9 (AID 998; active = well fitted curve in the direction sought with a large enough effect; an effect the other way counts as inactive or inconclusive;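 also: plate controls were uninhibited enzyme for no effect and no-enzyme basal signal for full effect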)
Method in brief: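 Enzyme 2 nM + cpd (0.7 nM–77 uM titration) + 4-MU-alpha-Gal 80 uM, pH 5.9 citrate/Tween-20, RT 20 min, NaOH/glycine stop pH 10, fluor 365/440. Normalized to no-enzyme and full-activity controls; Hill-fit AC50.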

[8] = Validation screen for inhibitors of Lassa infection (AID 463096); also: potency is read from the fitted curve at half-maximal effect
[9] = Inducers of the Endoplasmic Reticulum Stress Response (ERSR) in human glioma: Validation (AID 504836; active = well fitted curve in the direction sought with a large enough effect; an effect the other way counts as inactive or inconclusive; also: 0% is about no effect)
Method in brief: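 Stably transfected U87-MG glioma cells carrying a GRP78-based luciferase sensor; 16 h compound incubation. Luminescence end-point read 10 min after Bright-Glo addition at room temperature.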

[10] = target: Cytochrome P450 3A4 (Homo sapiens) (UniProt P08684); assay: qHTS Assay for Activators of Cytochrome P450 3A4 (AID 885; active = well fitted curve in the direction sought with a large enough effect; an effect the other way counts as inactive or inconclusive; also: nearly all actives have a fitted effect of over 65% in size)
Chain of Cytochrome P450 3A4 (Homo sapiens) (P08684 whole entry, looked up): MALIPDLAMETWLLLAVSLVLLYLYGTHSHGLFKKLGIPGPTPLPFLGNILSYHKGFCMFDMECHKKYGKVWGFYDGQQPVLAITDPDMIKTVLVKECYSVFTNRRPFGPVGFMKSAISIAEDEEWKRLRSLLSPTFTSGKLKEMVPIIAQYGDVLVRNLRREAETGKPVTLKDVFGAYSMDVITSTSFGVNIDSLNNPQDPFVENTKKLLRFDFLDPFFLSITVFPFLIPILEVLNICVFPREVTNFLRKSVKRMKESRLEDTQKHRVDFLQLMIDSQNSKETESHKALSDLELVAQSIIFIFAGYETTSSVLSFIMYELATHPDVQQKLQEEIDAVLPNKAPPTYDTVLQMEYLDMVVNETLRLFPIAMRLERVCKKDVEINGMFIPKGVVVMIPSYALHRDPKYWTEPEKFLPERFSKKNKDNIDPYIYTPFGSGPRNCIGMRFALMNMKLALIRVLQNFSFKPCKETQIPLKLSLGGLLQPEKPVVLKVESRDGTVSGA
Method in brief: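 Luminescent readout of luciferin formed from 25 uM Luciferin-PPXE (KM level) by 20 nM CYP3A4 in 200 mM KPO4, with 60 min NADPH-driven reaction at room temperature after 10 min compound exposure. Ketoconazole (57 uM) defined 100% inhibition.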

[11] = target: M-phase phosphoprotein 8 (Homo sapiens) (UniProt Q99549); assay: qHTS Validation Assay for Inhibitors for MPP8 Chromodomain Interactions with Methylated Histone Tails (AID 488949; active = well fitted curve in the direction sought with a large enough effect; an effect the other way counts as inactive or inconclusive; also: nearly all actives have a fitted effect of over 55% in size; also: potency is read from the fitted curve at half-maximal effect)
Chain of M-phase phosphoprotein 8 (Homo sapiens) (Q99549 whole entry, looked up): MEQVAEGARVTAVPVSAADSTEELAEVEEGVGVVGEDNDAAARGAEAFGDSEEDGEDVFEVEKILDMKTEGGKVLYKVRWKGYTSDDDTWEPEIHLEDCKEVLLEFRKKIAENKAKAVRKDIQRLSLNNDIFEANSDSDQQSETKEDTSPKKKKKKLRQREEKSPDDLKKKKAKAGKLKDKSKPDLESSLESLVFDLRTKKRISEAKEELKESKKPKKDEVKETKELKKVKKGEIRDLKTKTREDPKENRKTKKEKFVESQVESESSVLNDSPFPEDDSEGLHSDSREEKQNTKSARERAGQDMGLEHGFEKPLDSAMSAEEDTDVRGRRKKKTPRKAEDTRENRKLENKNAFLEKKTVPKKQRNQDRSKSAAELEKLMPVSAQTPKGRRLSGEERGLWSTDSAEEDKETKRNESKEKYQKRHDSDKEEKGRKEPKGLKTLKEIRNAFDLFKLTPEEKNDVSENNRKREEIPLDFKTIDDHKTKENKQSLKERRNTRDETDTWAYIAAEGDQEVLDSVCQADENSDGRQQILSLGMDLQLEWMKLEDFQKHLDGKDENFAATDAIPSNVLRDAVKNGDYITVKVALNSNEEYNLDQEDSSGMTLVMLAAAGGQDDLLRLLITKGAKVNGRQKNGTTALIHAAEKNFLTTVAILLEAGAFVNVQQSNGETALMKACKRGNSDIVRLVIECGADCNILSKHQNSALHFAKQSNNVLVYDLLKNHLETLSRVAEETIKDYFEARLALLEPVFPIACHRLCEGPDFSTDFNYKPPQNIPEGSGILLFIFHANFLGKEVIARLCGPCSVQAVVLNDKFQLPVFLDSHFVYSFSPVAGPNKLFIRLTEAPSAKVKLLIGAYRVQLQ
Method in brief: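 50 nM MPP8 + 50 nM b-H3K9me3 peptide, PBS pH 7.4/0.01% Tween-20, 30 min RT; + cpd 30 min RT; + AlphaScreen donor/Ni-chelate acceptor beads 10 ug/mL final, 30 min dark; luminescence read.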

[12] = MultiTox-Fluor Cytotoxicity Assay - LYMP1-003 - Dead Cells (AID 961; active = well fitted curve in the direction sought with a large enough effect; an effect the other way counts as inactive or inconclusive; also: nearly all actives have a fitted effect of over 70% in size)
Method in brief: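 Dead-cell protease release, detected as bis-AAF-R110 fluorescence at 485/520 nm, was measured in LYMP1-003 cells after 16 h compound treatment at 37 C. AC50 values came from Hill-modeled qHTS curves normalized to DMSO (0%) and 15 uM tetraoctylammonium bromide (100%).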

[13] = Cell Viability - LYMP1-003 - Assay at 40 hr (AID 964; active = well fitted curve in the direction sought with a large enough effect; an effect the other way counts as inactive or inconclusive; also: series mostly up to about 92 µM; % is scaled to controls: 0 for no effect and ±100 for the full control effect; nearly all actives have a fitted effect of over 60% in size)
Method in brief: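 Luminescent ATP signal (CellTiter-Glo) served as the viability read-out after 40 hr compound treatment of human lymphoblastoid LYMP1-003 cells at 37 C. Decreases in ATP were fitted with the Hill equation to give AC50.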

[14] = Cell Viability - LYMP1-002 - Assay at 40 hr (AID 994; active = well fitted curve in the direction sought with a large enough effect; an effect the other way counts as inactive or inconclusive;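 also: 0% = DMSO only and full inhibition = 92 µM tetraoctylammonium bromide; nearly all actives have a fitted effect of over 60% in size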)
Method in brief: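 Cells are plated at 2500 per well and rested 5 hr at 37 C. Compounds are added and incubated 40 hr at 37 C. CellTiter-Glo reagent is added for 30 min at room temperature before luminescence is read.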

[15] = target: Peroxisome proliferator-activated receptor delta (Homo sapiens) (UniProt Q03181); assay: qHTS assay for small molecule agonists of peroxisome proliferator-activated receptor delta signaling (AID 588534);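 also: 0% = DMSO basal wells and 100% = positive control agonist at 10 µM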
Chain of Peroxisome proliferator-activated receptor delta (Homo sapiens) (Q03181 whole entry, looked up): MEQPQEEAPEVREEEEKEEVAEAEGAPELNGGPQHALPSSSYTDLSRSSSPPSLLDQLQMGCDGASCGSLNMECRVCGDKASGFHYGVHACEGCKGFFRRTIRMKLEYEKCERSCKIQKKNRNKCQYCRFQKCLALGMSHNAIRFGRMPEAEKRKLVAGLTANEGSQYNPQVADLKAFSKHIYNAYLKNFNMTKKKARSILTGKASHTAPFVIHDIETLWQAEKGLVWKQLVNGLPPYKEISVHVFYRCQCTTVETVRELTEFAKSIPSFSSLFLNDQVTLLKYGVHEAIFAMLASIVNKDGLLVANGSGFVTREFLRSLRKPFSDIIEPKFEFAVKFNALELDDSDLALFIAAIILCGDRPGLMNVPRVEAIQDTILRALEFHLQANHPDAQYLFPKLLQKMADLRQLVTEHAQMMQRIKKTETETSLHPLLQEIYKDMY
Method in brief: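 Agonist-mode qHTS; reporter cells, 5 hrs 37 C pre-incubation; compound titration, 18 hrs 37 C; CCF4 dye, 2 hrs RT; fluorescence read. EC50/efficacy via Hill fit.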

[16] = target: Nuclear receptor ROR-gamma (Homo sapiens) (UniProt P51449); assay: qHTS assay for small molecule antagonists of the retinoid-related orphan receptor gamma (ROR-gamma) signaling pathway (AID 651802; active = well fitted curve in the direction sought with a large enough effect; an effect the other way counts as inactive or inconclusive;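 also: CHO cells with doxycycline-induced ROR-gamma expression; series mostly up to about 92 µM; % is scaled to controls: 0 for no effect and ±100 for the full control effect; nearly all actives have a fitted effect of over 60% in size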)
Chain of Nuclear receptor ROR-gamma (Homo sapiens) (P51449 whole entry, looked up): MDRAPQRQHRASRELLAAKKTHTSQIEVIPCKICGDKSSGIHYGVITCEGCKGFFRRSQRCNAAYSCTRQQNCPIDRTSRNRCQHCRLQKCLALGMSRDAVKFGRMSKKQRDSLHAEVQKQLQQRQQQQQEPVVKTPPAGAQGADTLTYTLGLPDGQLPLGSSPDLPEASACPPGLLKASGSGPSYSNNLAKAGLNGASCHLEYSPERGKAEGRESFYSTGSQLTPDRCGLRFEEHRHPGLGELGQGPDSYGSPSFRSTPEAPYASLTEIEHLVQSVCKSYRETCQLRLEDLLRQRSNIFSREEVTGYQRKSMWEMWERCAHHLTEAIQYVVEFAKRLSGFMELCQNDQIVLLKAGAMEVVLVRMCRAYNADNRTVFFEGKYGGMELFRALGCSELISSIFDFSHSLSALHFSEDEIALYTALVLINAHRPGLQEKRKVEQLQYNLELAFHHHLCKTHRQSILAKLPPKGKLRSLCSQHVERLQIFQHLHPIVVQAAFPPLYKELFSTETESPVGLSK
Method in brief: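 Steps: cells dispensed; compound or DMSO transferred by pin tool; doxycycline added to induce the ROR response element-driven luciferase; plates held 16hr at 37C; ONE-Glo added and luminescence measured.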

[17] = qHTS assay for small molecule agonists of the antioxidant response element (ARE) signaling pathway measured by Nrf2-dependant transcriptional activity - cell viability counter screen (AID 720653; active = well fitted curve in the direction sought with a large enough effect in the repeat runs; an effect the other way counts as inactive or inconclusive; also: % is scaled to controls: 0 for no effect and ±100 for the full control effect); conditions: ARE-bla HepG2 viability, CellTiter-Glo ATP luminescence, 16 h; max response: stronger effect = lower value
Method in brief: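 ARE-bla HepG2 cells treated with compounds for 16 h at 37C; this counter screen measures viability as intracellular ATP by CellTiter-Glo luminescence after 30 min at room temperature.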

[18] = target: Cytochrome P450 3A4 (Homo sapiens) (UniProt P08684); assay: qHTS Assay for Inhibitors and Substrates of Cytochrome P450 3A4 (AID 884; active = well fitted curve in the direction sought with a large enough effect; an effect the other way counts as inactive or inconclusive; also: nearly all actives have a fitted effect of over 50% in size; also: potency is read from the fitted curve at half-maximal effect)
Method in brief: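 Luminescent readout of luciferin produced by CYP3A4 (20 nM) dealkylation of Luciferin-PPXE, 25 uM (its KM). NADPH-driven reaction ran 60 min at RT after 10 min compound preincubation; data scaled to 57 uM ketoconazole as 100% inhibition.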

O=c1c(-c2ccc(O)cc2)coc2cc(O[C@@H]3O[C@H](CO)[C@H](O)[C@H](O)[C@H]3O)ccc12
inactive: Potency [1] | Potency [2] | Potency [3] | Potency [4] | Potency [5]

COc1ccc(C(C)=O)c(O)c1
inactive: Potency [1] | Potency [2] | Potency [3] | Potency [4] | Potency [5]

Nc1nc2[nH]c(=O)cnc2c(=O)[nH]1
inactive: outcome [6] | outcome [7] | Potency [8] | outcome [9] | Potency [1] | Potency [2] | Potency [3] | Potency [4]

O=c1cc(-c2ccc(O)cc2)oc2cc(O)cc(O)c12
inactive: outcome [6] | outcome [7] | outcome [9] | Potency [1] | Potency [2] | Potency [3] | Potency [4] | Potency [5]

CC(C)(C)c1ccc(S(=O)(=O)/C=C/C#N)cc1
active: Potency [8] 11.2 µM
inactive: Potency [1] | Potency [2] | Potency [3] | Potency [4]

CCCC[C@@]1(C2CCCC2)Cc2cc(OCC(=O)O)c(Cl)c(Cl)c2C1=O
inactive: Potency [8] | Potency [1] | Potency [2] | Potency [3] | Potency [4]

O=C(/C=C/c1ccc(O)c(O)c1)OCCc1ccccc1
inactive: Potency [8] | Potency [1] | Potency [2] | Potency [3] | Potency [4]

C=CC1(C)CC(=O)C2(O)C(C)(O1)C(OC(C)=O)C(O)C1C(C)(C)CCC(O)C12C (stereo not drawn)
inactive: Potency [8] | Potency [1] | Potency [2] | Potency [3] | Potency [4]

NC1CONC1=O (stereo not drawn)
inactive: Potency [8] | Potency [1] | Potency [2] | Potency [3] | Potency [4]

CCCCCCCCCCCCCCCC(=O)OC(CC(=O)O)C[N+](C)(C)C (stereo not drawn)
inactive: Potency [8] | Potency [1] | Potency [2] | Potency [3] | Potency [4]

CC1=C[C@@H]2c3cccc4[nH]cc(c34)C[C@H]2N(C)C1
inactive: Potency [1] | Potency [2] | Potency [3] | Potency [4]

C[C@@]12C[C@@]3(O)O[C@@H](O1)[C@]1(COC(=O)c4ccccc4)[C@@H]3C[C@@]12O[C@@H]1O[C@H](CO)[C@@H](O)[C@H](O)[C@@H]1O
inactive: Potency [1] | Potency [2] | Potency [3] | Potency [4] | Potency [5]

NCCC1CCCC(CCN)N1 (stereo not drawn)
inactive: Potency [8] | Potency [1] | Potency [2] | Potency [3] | Potency [4]

CCCCCC(=O)CC
inactive: Potency [1] | Potency [2] | Potency [3] | Potency [4] | Potency [5]

CNc1ncnc2c1ncn2[C@H]1C[C@H](OP(=O)(O)O)[C@@H](COP(=O)(O)O)O1
inactive: Potency [8] | Potency [1] | Potency [2] | Potency [3] | Potency [4]

O=c1cc(O)cc(/C=C/c2ccc(O)c(O)c2)o1
inactive: Potency [8] | Potency [1] | Potency [2] | Potency [3] | Potency [4]

N=c1c[n+](N2CCOCC2)[n-]o1
inactive: Potency [8] | Potency [1] | Potency [2] | Potency [3] | Potency [4]

Nc1nc2ccc(Cl)cc2c2nc(-c3ccco3)nn12
inactive: Potency [10] | outcome [6] | outcome [7] | Potency [8] | outcome [9] | Potency [1] | Potency [2] | Potency [3] | Potency [4]
50.1 µM (active) and inactive: Potency [11]

c1ccc(Nc2ccc3ccccc3c2)cc1
inactive: Potency [10] | Potency [12] | Potency [13] | Potency [14] | Potency [15] | Potency [16] | max response [17] -8.38% and -2.45% | Potency [1] | Potency [2] | Potency [3] | Potency [4]

COc1cc([C@@H]2c3cc4c(cc3[C@H](O)C3COC(=O)[C@@H]32)OCO4)cc(OC)c1OC (stereo partly drawn)
inactive: Potency [8] | Potency [11] | outcome [9] | Potency [1] | Potency [2] | Potency [3] | Potency [4]

CCCCCCCCCCCCCC(=O)OCC(O)CO (stereo not drawn)
inactive: Potency [1] | Potency [2] | Potency [3] | Potency [4] | Potency [5]

O=c1oc(Cl)c(Cl)c2ccccc12
inactive: outcome [6] | outcome [7] | outcome [9] | Potency [1] | Potency [2] | Potency [3] | Potency [4]
25.1 µM (active) and inactive: Potency [11]

CC(=O)/C=C/c1ccccc1
inactive: Potency [18] | Potency [12] | Potency [13] | Potency [14] | Potency [15] | Potency [16] | max response [17] -6.98% | Potency [1] | Potency [2] | Potency [3] | Potency [4]

NC(C(=O)N[C@@H]1C(=O)N2C(C(=O)O)=C(Cl)CS[C@H]12)c1ccccc1 (stereo partly drawn)
inactive: Potency [8] | Potency [1] | Potency [2] | Potency [3] | Potency [4]

CCCCCCCCCC=O
inactive: Potency [1] | Potency [2] | Potency [3] | Potency [4] | Potency [5]

CCNC(=O)[C@H]1O[C@@H](n2cnc3c(N)nc(NCCc4ccc(CCC(=O)O)cc4)nc32)[C@H](O)[C@H]1O
inactive: Potency [8] | Potency [1] | Potency [2] | Potency [3] | Potency [4]

Brc1c(Br)c(Br)c2n[nH]nc2c1Br
inactive: Potency [10] | outcome [6] | outcome [7] | Potency [8] | Potency [11] | outcome [9] | Potency [1] | Potency [2] | Potency [3] | Potency [4]
active: Potency [18] 3.16 µM
